Reference: PubChem BioAssay AID1347041 (National Center for Advancing Translational Sciences (NCATS), 2019)
About 740 (0.15%) of roughly 480,000 compounds were called active. Shown is part of a subset that was picked to be rich in actives. Values without a mark were called inactive. Cut-off read from the data, not from the text of the source: active = activity change below about -30%; inconclusive = mostly about -25% to -30%; inactive = weaker than that.

biological target: L-lactate dehydrogenase A chain (Homo sapiens) (UniProt P00338); test: qHTS assay for inhibitors of human lactate dehydrogenase; details: purified LDHA, NADH/diaphorase-resazurin fluorescence; hits give low values;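 note: values are at about 110 or 230 µM; plate controls were DMSO wells for no effect and wells without enzyme for full effect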
Method in brief: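 Human LDH5 (2 nM) was incubated with 0.06 mM NADH and 0.2 mM pyruvate for 5 min at room temperature in Tris pH 7.4. Remaining NADH was coupled through diaphorase/resazurin, and resorufin fluorescence was read at 0 and 20 min.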

Point of comparison: `CN(Cc1ccc(Cl)cc1)C(=O)Cn1nnn(-c2cccs2)c1=O`, activity change -0.86%. Against it:
- CCc1ccc(NC(=O)CSc2nccn2Cc2ccccc2OC)cc1 — higher, 8.74%
- CC(NC(=O)c1cc(Cl)sc1Cl)C12CC3CC(CC(C3)C1)C2 (stereo unspecified) — higher, 1.53%
- COc1ccc(-c2cc(C(=O)O)c3cc(C)ccc3n2)cc1OC — higher, 6.4%
- CC(C)Cn1nc(C(=O)NCc2ccccc2F)c2ccccc2c1=O — higher, 8.3%
- COCCCN(C)Cc1cccc(OC)c1 — lower, -1.41%
- COc1cc(Cl)c(C)cc1NC(=O)C(C)N1CCN(CCc2ccccc2)CC1 (stereo unspecified) — lower, -11.8%
- O=C1CCCC2=C1C(c1ccc(C(=O)O)cc1)c1c([nH]n(-c3ccccc3)c1=O)N2 (stereo unspecified) — higher, 14.2%
- CCOC(=O)C1=C(CN2CCN(C(=O)OC(C)(C)C)CC2)NC(=O)NC1c1ccccc1OCC (stereo unspecified) — lower, -21.6%
- Cc1cc(CNC(=O)NCc2coc(-c3cccs3)n2)ccc1F — lower, -5.62%
- CCCNc1c(NS(=O)(=O)c2ccc(F)c(F)c2)c(=O)oc2ccccc12 — higher, 0.151%
- COc1ccc(C(=O)Nc2oc3ccc(Cl)cc3c(=O)c2-c2ccc3c(c2)OCO3)cc1 — lower, -4.91%
- Cc1c(C(N)=O)[n+](=O)c2ccccc2n1[O-] — lower, -7.73%
- Oc1ccc2ccccc2c1C=NCCc1ccccc1 — higher, 43.7%
- Cn1c(=O)c2c(ncn2CC(=O)Nc2cccc(F)c2)n(C)c1=O — higher, 0.764%
- COc1ccc(Nc2ccccc2)cc1 — higher, 15%
- Cc1ccc(CN2C(=O)SC(Nc3ccccc3)C2=O)cc1 (stereo unspecified) — lower, -3.19%
- COc1ccc(-c2nn3c(-c4ccc(OC)cc4)nnc3c3ccccc23)cc1 — lower, -7.99%
- Cc1ccc(-c2nnn(Cc3csc(-c4ccccc4Cl)n3)n2)cc1 — lower, -3.25%
- CCCCn1c(=O)[nH]c(=O)c2c1nc(COC(=O)C1(C#N)CCCC1)n2C — lower, -5.02%
- O=C(CCC1NC(=O)c2ccccc2NC1=O)NC1CCCC1 (stereo unspecified) — lower, -4.57%
- Cc1ccc(N(CC(=O)N2CCN(C/C=C/c3ccccc3)CC2)S(C)(=O)=O)cc1 — higher, -0.0793%
- CCCn1nc(C(=O)N(C)Cc2ccc(OCC)cc2)c2ccccc2c1=O — lower, -4.2%
- COc1ccc2oc(=O)c(S(=O)(=O)N3CCCCCC3)cc2c1 — lower, -6.37%
- CC(C)CC(=O)Nc1ccc(N2CCCC2)cc1 — higher, 39.8%
- COc1cc(CN2C(=O)C(=O)c3cccc(C)c32)ccc1OCCC(C)C — higher, 5.04%
- COc1ccc(Br)cc1/C=C1\Cc2ccccc2C1=O — higher, 0.293%
- COc1cccc2cc(C(=O)N3CCN(c4cccc(C(F)(F)F)c4)CC3)c(=O)oc12 — higher, 3.43%
- COc1ccccc1CCNC(=O)CSc1ccc(-c2ccccn2)nn1 — higher, 8.88%
- O=C(COc1c(I)cc(Cl)c2cccnc12)N1CCCC1 — lower, -11.3%
- CCN(CC(=O)N(C)C)Cc1ccc(F)c2cccnc12 — higher, 0.454%
- COc1ccc(Oc2c(C)oc3cc(OCC(=O)N4CCC(C(N)=O)CC4)ccc3c2=O)cc1 — lower, -1.42%
- CN(Cc1ccc(OC(F)F)cc1)C(=O)c1nn(Cc2ccccc2)c(=O)c2ccccc12 — higher, 13.3%
- COc1ccc(NC(=O)c2cnn3c2NC(C(=O)O)=CC3c2ccc(F)cc2)cc1 (stereo unspecified) — higher, 18.2%
- Cn1c(SCC(=O)Nc2cccc(F)c2)nc2c(=O)[nH]cnc21 — higher, 11%
- CCN(CC)S(=O)(=O)c1ccc(C)c(NC(=O)COc2ccc(Br)cc2Cl)c1 — lower, -4.43%
- CCN(CC)S(=O)(=O)c1ccc(N2CCCC2)c(NS(=O)(=O)c2cccs2)c1 — lower, -11.2%
- COC(=O)c1ccc(C2C(C#N)=C(N)Oc3c2ccc2ccccc32)cc1 (stereo unspecified) — lower, -5.14%
- Cn1c(/C(C#N)=C2/CCCCCN2)nc2ccccc21 — higher, 1.28%
- Cc1cc2nc(/C(C#N)=C/c3ccccc3)[nH]c2cc1C — higher, 9.89%
- CC(C)CC(NC(=O)COc1ccc(Oc2ccccc2)cc1)C(=O)O (stereo unspecified) — higher, -0.172%
- O=C(O)c1cc(NC(=O)c2ccc(Cl)s2)cc(C(=O)O)c1 — lower, -9.52%

In the case of `COc1ccc(-c2nc(=N)sn2-c2ccccc2)cc1`, the activity change is reported as -63.7% (active).
`Cc1ccc(-c2nc(=N)sn2Cc2ccccc2)cc1` was tested, and the activity change was -80.9% (active).
For `CCN(CC)S(=O)(=O)c1ccc(C)c(NS(=O)(=O)c2cccc(C#N)c2)c1`, the activity change was -34.7% (active).
With `Cc1cc(/C=C(/C#N)c2nc3ccccc3n2C)cc(C)c1O` the activity change was -32.2% (active).
